# EBNA-1 inh: EBNA-1 DNA-binding inhibitors, primary screen, biochemical, fluorescence polarization. inhibition, % at 14.8 µM. AID 1950, 2009. actives 0.34% (n = 300,000); in the data active means inhibition above about 28%
# GRIN3A LBD mod: binders of NR3A ligand-binding domain, primary screen, biophysical, differential scanning fluorimetry, uHTS | Glutamate receptor ionotropic, NMDA 3A (GRIN3A) ligand-binding domain | NR3A LBD differential scanning fluorimetry, Tm shift; 0% = protein alone, 100% = glycine-bound protein | Tm shift relative to glycine control, % at 25 µM | actives 2.5% (n = 340,000);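 active means melting temperature shift of at least 10% of the positive control shift, at one fixed dose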
# dFosB activator: activators of delta FosB homodimer, primary screen, biochemical, fluorescence polarization, TAMRA-CDK5 oligo, single point; AID 493131, 2011; activation, % at 25 µM; actives 0.99% (n = 340,000); purified delta FosB; percent of positive-control signal above neutral wells;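 active means mean activation above about 17%, with every replicate also reaching it, limit read from the data, passing the limit was not always enough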
# Rpn11 block: Rpn11 (PSMD14) deubiquitinase inhibitors, primary screen, biochemical, fluorescence polarization, uHTS. 26S proteasome non-ATPase regulatory subunit 14 (Homo sapiens), O00487. human 26S proteasome, Ub4-pepOG fluorescence polarization; 20S core pre-blocked with epoxomicin. inhibition, % at 20 µM. actives 0.59% (n = 360,000);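 active means inhibition at 20 µM, scaled to each plate's controls, above about 33%, limit read from the data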
# TPT1 inh: Candida albicans TPT1 enzyme inhibitors, primary screen, biochemical, fluorescence polarization | recombinant caTPT1, FP RNA substrate dephosphorylation | tRNA 2'-phosphotransferase TPT1 (Candida albicans SC5314) | actives 0.81% (n = 300,000) | inhibition, % at 5 µM | AID 1962, 2009;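 active means inhibition above the mean of all tested compounds plus 3 SD, set per screening campaign, cut at about 24% in these data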
# ZTA DNA inh: ZTA (EBV) inhibition in EBNA-1 counter-screen; ZTA-DNA binding, fluorescence polarization; inhibition, % at 11 µM; actives 0.15% (n = 320,000); in the data active means inhibition above about 33%
# Target sequence (P03206 whole entry, looked up): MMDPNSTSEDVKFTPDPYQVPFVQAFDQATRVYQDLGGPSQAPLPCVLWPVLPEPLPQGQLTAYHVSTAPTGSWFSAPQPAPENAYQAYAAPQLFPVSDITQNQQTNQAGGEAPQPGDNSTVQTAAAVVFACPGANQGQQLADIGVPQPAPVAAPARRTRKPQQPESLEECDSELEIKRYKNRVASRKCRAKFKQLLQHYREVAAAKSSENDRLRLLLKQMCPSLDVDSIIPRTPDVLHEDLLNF
# caTPT1 confirm: Candida albicans TPT1 inhibitors, confirmation, biochemical, fluorescence polarization, triplicate; shares compounds with TPT1 inh; recombinant caTPT1, RNase T1 coupled; inhibition, % at 5 µM; actives 74% (n = 2,400); AID 2149, 2009;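 active means inhibition above the primary screen limit, the mean inhibition of all tested compounds plus 3 SD, cut at about 25% in these data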
# RNase T1 inh: RNase T1 inhibitors, counter-screen for TPT1 inhibitor project, biochemical, fluorescence polarization | inhibition, % at 5 µM | shares compounds with TPT1 inh | actives 83% (n = 2,400) | RNase T1 cleavage, 1536-well;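 active means inhibition above the solvent-only control well mean plus 3 SD, limit set per screening run, cut at about 23% in these data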;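 further: inhibitors block cleavage so intact labeled substrate keeps polarization high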
# Target sequence (P00651 whole entry, looked up): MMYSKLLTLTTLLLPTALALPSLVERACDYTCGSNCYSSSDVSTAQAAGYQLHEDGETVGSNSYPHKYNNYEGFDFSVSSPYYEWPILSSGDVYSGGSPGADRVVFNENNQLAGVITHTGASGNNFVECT
# Numbers stand for hits; 0 = inactive; - = no result shown. In the library only some 4.5% were active in any assay of this set; here they are far more common.
SMILES,EBNA-1 inh,GRIN3A LBD mod,dFosB activator,Rpn11 block,TPT1 inh,ZTA DNA inh,caTPT1 confirm,RNase T1 inh
CC(=O)N/C(=N/c1nc(C)cc(C)n1)Nc1cccc(C)c1C,0,0,0,0,0,0,-,-
CCOc1ccc(CCNC(=O)CSc2ncn[nH]2)cc1OCC,0,0,0,0,0,0,-,-
O=C(c1ccco1)[C@@H]1[C@@H]2C(=O)N(c3ccc(F)cc3)C(=O)[C@@H]2[C@H]2C=Cc3ccccc3N21,0,0,0,0,30.0,0,0,31.1
CN(C)S(=O)(=O)c1cccc(NC(=O)CCc2nc3sc4c(c3c(=O)[nH]2)CCCC4)c1,-,0,0,0,-,0,-,-
CCCN1C=CC(=CC=C(C#N)C#N)C=C1,0,0,0,-,144,0,165,161
O=C(COC(=O)C1CCN(c2ccc(C(F)(F)F)cn2)CC1)NCc1cccc(Cl)c1,-,0,0,0,-,-,-,-
CC(=O)c1ccc(NC(=O)c2ccc(C)c(S(=O)(=O)N3CCOCC3)c2)cc1,0,0,0,0,0,0,-,-
COc1cc(/C=N/NC(=O)c2ccncc2)ccc1OCCN1CCCCC1,0,0,0,0,0,0,-,-
CCOC(=O)c1c(N)sc2c1CCN(CCc1ccccc1)C2,0,0,0,-,27.9,0,0,23.9
COc1ccc(NC(=O)CSc2ccc3c4c(cccc24)C(=O)c2ccccc2-3)cc1,0,0,0,0,26,0,28,41
Cc1ccc(/C=C2\CCOC2=O)cc1,0,-,0,0,0,0,-,-
CSc1nc(O)c(/C=C2\C=Nc3ccccc32)[nH]1,0,0,0,0,0,0,-,-
Cn1cc(/C=C2\SC(=S)N(NC(=O)c3ccccc3Cl)C2=O)c2ccccc21,0,12.2,0,0,76.5,0,176.4,161.6
Cc1cc(C(=O)OCC(=O)NC(C)c2ccccc2)c(C)o1 (stereo not given),0,0,0,0,0,0,-,-
NC(=O)c1sc2nc(-c3ccco3)ccc2c1N,0,0,0,0,0,0,-,-
Cc1cc(/C=N/Nc2ccc([N+](=O)[O-])cn2)c(C)n1-c1ccccc1,0,0,22,0,31,0,35,47
CC(=O)OCC(=O)C1(O)CCC2C3CCC4CC(O)CCC4(C)C3C(=O)CC21C (stereo not given),-,-,-,0,-,-,-,-
Cc1ccc(C(=O)NN2C(=O)/C(=C/c3cn(C)c4ccccc34)SC2=S)cc1,0,0,0,0,160.4,0,80.5,86.0
COc1cc(/C=C/C(=O)C2C(=O)C=C(C)OC2=O)cc(OC)c1O (stereo not given),0,0,0,0,37,0,0,28
O=c1c2cc(Br)ccc2[nH]c(=S)n1Cc1ccccn1,0,0,0,0,0,0,-,-
CCCCCN1C=CC=C/C1=C\C=C(C#N)C#N,0,0,-,0,41,0,44,58
COCCNC(=S)N/N=C/c1c2ccccc2cc2ccccc12,0,0,0,0,40,0,51,61
O=C(CN1C(=O)c2ccccc2S1(=O)=O)N1CCCCC1,0,0,0,0,0,0,-,-
O=C(NCc1cccs1)c1ccc2sc(COCCO)nc2c1,-,-,-,0,-,-,-,-
C=CCC1=C/C(=C\c2c(N)n3nc(CC(=O)N4CCCC4)sc3nc2=O)C=C(OC)C1=O,0,0,0,-,0,0,-,-

# Screens (PubChem)
